These results are taken from PubChem BioAssay AID652105 (National Center for Advancing Translational Sciences (NCATS), 2013).

Structures are written as SMILES. About 4,100 (1.2%) of roughly 330,000 compounds were called active. Another 2% or so got no clear call; they are omitted. Rule for the calls: active = max response of -50% or lower; inconclusive = between -30% and -50%; inactive = -30% or higher. For the sample, actives were picked, then their nearest neighbours and some compounds at random.
% is set by controls: 0 for no effect and ±100 for the full control effect.

Sequence of Phosphatidylinositol 5-phosphate 4-kinase type-2 alpha (Homo sapiens) (P48426 whole entry, looked up): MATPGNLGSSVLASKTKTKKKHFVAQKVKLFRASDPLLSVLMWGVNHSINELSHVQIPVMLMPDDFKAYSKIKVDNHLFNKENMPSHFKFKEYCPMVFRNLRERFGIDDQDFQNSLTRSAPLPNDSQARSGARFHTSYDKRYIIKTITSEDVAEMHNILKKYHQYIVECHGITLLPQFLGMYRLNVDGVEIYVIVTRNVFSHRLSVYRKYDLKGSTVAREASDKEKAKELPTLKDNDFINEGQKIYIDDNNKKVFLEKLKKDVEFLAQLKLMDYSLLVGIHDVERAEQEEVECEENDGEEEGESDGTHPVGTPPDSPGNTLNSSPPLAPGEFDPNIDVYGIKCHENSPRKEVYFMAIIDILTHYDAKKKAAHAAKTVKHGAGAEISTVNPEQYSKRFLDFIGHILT

The experiment addresses Phosphatidylinositol 5-phosphate 4-kinase type-2 alpha (Homo sapiens) (UniProt P48426). The experiment in a line: qHTS for Inhibitors of phosphatidylinositol 5-phosphate 4-kinase (PI5P4K). Note: value at the top dose of about 77 µM. To be noted: PI5P4Kalpha enzyme, ADP-Glo luminescence, 60 min; stronger effect = lower value. A digest of the protocol: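 Single end-point luminescence (ADP-Glo) quantified ADP from PI5P4Kalpha turnover; ATP 5 microM final, 1 h at RT, 0.1% CHAPS and 0.28 mM EGTA in HEPES pH 7.4.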
(In general: qHTS replaces the single test concentration by a dilution series.)
For the molecule `Cc1cccc(-c2cnc(C(O)c3cc(C)cc(C)c3)[nH]2)c1` (stereo unspecified), the max response was 0.164% (inactive).

On to `CCCCOCCCNC(=O)C[C@@H]1C[C@@]2(C(=O)OC)CCCCC=C2N(CCC2=CCCCC2)C1=O`, for which the max response is 17.9% (inactive).

Consider `CCC1(C)Cc2c(sc3[nH]c(=S)n(Cc4ccccc4)c(=O)c23)CO1` (stereo unspecified), for which the max response is -15.7% (inactive).

On to `CC1CCN(C(=O)COC(=O)CCC(=O)c2cccs2)CC1`, for which the max response was -4% (inactive).

On to `O=C(O)c1ccccc1N=N/C(=N/Nc1cc(S(=O)(=O)O)ccc1O)c1ccccc1`, for which the max response is -101% (active).

For `O=C(N/N=C/c1ccco1)c1ccc(C(=O)N/N=C/c2ccco2)o1`, the max response was -70.9% (active).

With `O=c1[nH]n(-c2ccc([N+](=O)[O-])cc2)c(=O)c2ccccc12`, the max response is -53.6% (active).

Regarding `S=c1[nH]nc2c3c4c(sc3ncn12)CCCC4`, the max response was -58.2% (active).

With `COc1ccccc1CNC(=O)c1cc(-c2cc(Cl)ccc2C)n[nH]1`, the max response was -0.482% (inactive).

Consider `O=C(Nc1ccc(N2CCOCC2)cc1)c1cccc2c(-c3ccc(F)c(F)c3)coc12`, for which the max response was 5.02% (inactive).

On to `COc1ccc(NC(=O)CCC(=O)Nc2nnc(C3CCCCC3)s2)cc1`, for which the max response was 0.477% (inactive).

Turning to `Nn1c(SCC(=O)Nc2nccs2)nnc1-c1ccco1`, the max response is -11.2% (inactive).

Take `O=C(Cc1ccc([N+](=O)[O-])cc1)N/N=C/c1ccco1`: the max response is -5.81% (inactive).

For `COc1cc(Cn2c3ccc(NC(=O)CC(C)c4ccccc4)cc3c(=O)n2C)ccc1F` (stereo unspecified), the max response is 2.27% (inactive).

With `O=C1OCCOC2CCCc3oc(-c4ccccc4)c1c32` (stereo unspecified), the max response is -3.14% (inactive).

With `CN(C)[C@@H]1C(=O)C(C(N)=O)=C(O)[C@@]2(O)C(=O)C3=C(O)c4c(O)ccc(Cl)c4[C@@H](O)[C@H]3C[C@@H]12`, the max response is -11.8% (inactive).

Take `CCCCc1c(-c2ccc(Br)cc2)ncn1CCc1ccccc1OC`: the max response was 11.5% (inactive).

As to `O=C(N/N=C/c1cc(Br)c(O)c([N+](=O)[O-])c1)C(O)(c1ccccc1)c1ccccc1`, the max response is -58.4% (active).

Regarding `COc1ccccc1Cc1c(-c2ccc(Cl)cc2)nc2ccc(Cl)cn12`, the max response was -3.05% (inactive).

As for `CCN1C(=O)[C@@H]2[C@@H]3CN(S(=O)(=O)c4ccccc4C)[C@@H](c4ccc(Cl)cc4)[C@@H]3C(=O)C[C@@H]2C1=O`, the max response is -5.23% (inactive).

`CCOC(=O)[C@]12CCC=C1N(Cc1cccc3ccccc13)C(=O)[C@H](CC(=O)NCc1cccc(C(F)(F)F)c1)C2`: the max response is 11% (inactive).

On to `O=C(NCc1ccccc1)C1c2ccccc2OCC(=O)N1CCCN1CCOCC1` (stereo unspecified), for which the max response was 0.215% (inactive).

`CCCCNC(=O)C[C@@H]1C[C@@]2(C(=O)OCC)CCC=C2N(Cc2cccc3ccccc23)C1=O`: the max response is 3.26% (inactive).

In the case of `COc1ccc(-c2ccc(C(=O)NC(C)C)c3occc23)c(C)c1`, the max response was 4% (inactive).

With `O=C(Nc1ccc(F)cc1)C(CCc1ccccc1)N1CCN(CC(=O)N2CCCC2)CC1` (stereo unspecified), the max response was -9.87% (inactive).

As to `COc1ccc(CC(=O)N/N=C/c2cc([N+](=O)[O-])cc(Br)c2O)cc1`, the max response was -27.2% (inactive).

For the molecule `Cc1ccccc1Cn1c(C)c(C(=O)NCc2cccc(C(F)(F)F)c2)sc1=O`, the max response is 6.94% (inactive).

Consider `Cc1nc(C(F)(F)F)ccc1C(=O)N1CCC1(C)C(=O)NS(=O)(=O)c1ccccc1Cl` (stereo unspecified), for which the max response was -2.74% (inactive).

For `CSc1ccc(CN2CCC2(C)C(=O)NCc2ccccc2Br)cc1` (stereo unspecified), the max response was 17.1% (inactive).

As for `CCOC(=O)[C@]12CCCC=C1N(Cc1ccc(Cl)cc1Cl)C(=O)[C@H](CC(=O)N1CCCCC1)C2`, the max response was 12% (inactive).

Take `CC1Cc2[nH][nH]c(=O)c2C(C2CCCC2)O1` (stereo unspecified): the max response is 0.644% (inactive).

For the molecule `COc1ccc(OCCCC(=O)Nc2nnc(C3CCCO3)s2)cc1` (stereo unspecified), the max response is -53% (active).

Regarding `Oc1[nH]c2ccc(Br)cc2c1N=Nc1nn[nH]n1`, the max response is -58.4% (active).

Consider `CC(=O)Nc1cc(-c2ccccc2F)cn2c(-c3cccc(C(F)(F)F)c3)cnc12`, for which the max response is -3.13% (inactive).

Consider `O=C(Nc1cc(Br)ccc1F)c1nc[nH]c1C(=O)NCc1ccccc1`, for which the max response is 32.1% (inactive).

With `COc1ccc(CCCc2nnc(SCc3nc4ccccc4c(=O)[nH]3)n2C)cc1`, the max response is -92.1% (active).

For `C/C(=N\NC(=O)c1ccc(NS(=O)(=O)c2cccs2)cc1)c1ccc2ccccc2c1`, the max response is -63% (active).

Regarding `COc1cc(NC(=O)c2cc(-c3ccc(F)cc3OC(C)C)n[nH]2)cc(OC)c1OC`, the max response was -6.5% (inactive).

In the case of `Cc1nnc(NC(=O)CCCOc2ccccc2)s1`, the max response was -10% (inactive).

In the case of `CC(C)Cc1ccc(-c2cc3nc(NCc4cccc(Cl)c4)ccn3n2)cc1`, the max response is 47.1% (inactive).

Turning to `O=C(COC(=O)CCC(=O)c1cccs1)NCc1ccco1`, the max response was -63% (active).

In the case of `O=C(O)c1ccc2c(=O)n3c(nc2c1)/C(=C/c1ccc(OC(F)F)cc1OC(F)F)CC3`, the max response was -50.1% (active).

As to `N#Cc1c2c(c(-c3ccccc3)[nH]c1=O)CCCC2`, the max response was -4.1% (inactive).

As to `CCCCn1nnnc1C(c1cccc(OC)c1OC)N1CCN(C/C=C/c2ccccc2)CC1` (stereo unspecified), the max response is 0.353% (inactive).

`COc1ccc(CC(N)c2csc(NC(=O)Nc3ccc(C(C)C)cc3)n2)cc1` (stereo unspecified): the max response was -8.9% (inactive).

With `CC1(C)Cc2c(C#N)c(SCc3nc4ccccc4[nH]3)nc(N3CCOCC3)c2CO1`, the max response was 2.17% (inactive).

In the case of `COc1ccc(/C=C(/CC(=O)Nc2ccc(C)cc2)c2nc3ccccc3s2)cc1`, the max response is -7.45% (inactive).

For the molecule `O=C1c2ccccc2-c2ccccc2NC1O` (stereo unspecified), the max response is -1.89% (inactive).

As to `O=C(Nc1ccc(S(=O)(=O)Nc2nccs2)cc1)c1cc(=O)[nH]c2ccccc12`, the max response was -12.6% (inactive).

In the case of `O[C@H]1C[C@H](c2ccc(Cl)cc2)N(Cc2cccs2)C[C@@H]1n1cc(C2CC2)nn1`, the max response is 16.1% (inactive).

`CN(C)C(=O)N=NC(=O)N(C)C`: the max response is -58.3% (active).
